# From publication PMC11062922 (Nature Chemical Biology, 2023)
# Where two headings read alike, the source gives them in different places.
# Columns and labels:
# Conditions in all cases: read-out: apparent Kd, n = 1
# PRKAA1 = test system: PRKAA1
# PRKAG1 = test system: PRKAG1
# PRKD1 = test system: PRKD1
# [1] = compound concentrations:100 nM and 1000 nM (sheet 'Lestaurtinib' of Supplementary Table 1),run:Lestaurtinib_02381_R3,Plate:MR004
# [2] = compound concentrations:100 nM and 1000 nM (sheet 'Lestaurtinib' of Supplementary Table 1),run:Lestaurtinib_02422_R1,Plate:MR006
# [3] = compound concentrations:100 nM and 1000 nM (sheet 'Lestaurtinib' of Supplementary Table 1),run:Lestaurtinib_02437_R3,Plate:MR007
# [4] = compound concentrations:100 nM and 1000 nM (sheet 'Lestaurtinib' of Supplementary Table 1),run:Lestaurtinib_02438_R3,Plate:MR008
# [5] = compound concentrations:100 nM and 1000 nM (sheet 'Lestaurtinib' of Supplementary Table 1),run:Lestaurtinib_02443_R3,Plate:MR009
# [6] = compound concentrations:100 nM and 1000 nM (sheet 'Lestaurtinib' of Supplementary Table 1),run:Lestaurtinib_02473_R2,Plate:MR010
# [7] = compound concentrations:100 nM and 1000 nM (sheet 'Lestaurtinib' of Supplementary Table 1),run:Lestaurtinib_02473_R3,Plate:MR010
# [8] = compound concentrations:100 nM and 1000 nM (sheet 'Lestaurtinib' of Supplementary Table 1),run:Lestaurtinib_02482_R2,Plate:MR011
# [9] = compound concentrations:100 nM and 1000 nM (sheet 'Lestaurtinib' of Supplementary Table 1),run:Lestaurtinib_02487_R1,Plate:MR012
# [10] = compound concentrations:100 nM and 1000 nM (sheet 'Lestaurtinib' of Supplementary Table 1),run:Lestaurtinib_02566_R3,Plate:MR014
# [11] = compound concentrations:100 nM and 1000 nM (sheet 'Lestaurtinib' of Supplementary Table 1),run:Lestaurtinib_02584_R2,Plate:MR017
# [12] = compound concentrations:100 nM and 1000 nM (sheet 'Lestaurtinib' of Supplementary Table 1),run:Lestaurtinib_02606_R2,Plate:MR019
# [13] = compound concentrations:100 nM and 1000 nM (sheet 'Lestaurtinib' of Supplementary Table 1),run:Lestaurtinib_02624_R3,Plate:MR020
# [14] = compound concentrations:100 nM and 1000 nM (sheet 'Lestaurtinib' of Supplementary Table 1),run:Lestaurtinib_02724_R3,Plate:MR021
# [15] = compound concentrations:100 nM and 1000 nM (sheet 'Lestaurtinib' of Supplementary Table 1),run:Lestaurtinib_02748_R2,Plate:MR024
# [16] = compound concentrations:100 nM and 1000 nM (sheet 'Lestaurtinib' of Supplementary Table 1),run:Lestaurtinib_02752_R3,Plate:MR025
# [17] = compound concentrations:100 nM and 1000 nM (sheet 'Lestaurtinib' of Supplementary Table 1),run:Lestaurtinib_02768_R3,Plate:MR028
# [18] = compound concentrations:100 nM and 1000 nM (sheet 'Lestaurtinib' of Supplementary Table 1),run:Lestaurtinib_02896_R3,Plate:MR030
# [19] = compound concentrations:100 nM and 1000 nM (sheet 'Lestaurtinib' of Supplementary Table 1),run:Lestaurtinib_02364_R3,Plate:MR002
# [20] = compound concentrations:100 nM and 1000 nM (sheet 'Lestaurtinib' of Supplementary Table 1),run:Lestaurtinib_02601_R1,Plate:MR018
# [21] = compound concentrations:100 nM and 1000 nM (sheet 'Lestaurtinib' of Supplementary Table 1),run:Lestaurtinib_02748_R3,Plate:MR024
substance,measurement,setting,value
Lestaurtinib,potency estimated from few doses,PRKAA1; [1],952 nM
same,potency estimated from few doses,PRKAA1; [2],741 nM
same,potency estimated from few doses,PRKAA1; [3],79.1 nM
same,potency estimated from few doses,"PRKAA1; compound concentrations:100 nM and 1000 nM (sheet 'Lestaurtinib' of Supplementary Table 1),run:Lestaurtinib_02438_R1,Plate:MR008",898 nM
same,potency estimated from few doses,PRKAA1; [4],1600 nM
same,potency estimated from few doses,PRKAA1; [5],762 nM
same,potency estimated from few doses,PRKAA1; [6],944 nM
same,potency estimated from few doses,PRKAA1; [7],74.3 nM
same,potency estimated from few doses,"PRKAA1; compound concentrations:100 nM and 1000 nM (sheet 'Lestaurtinib' of Supplementary Table 1),run:Lestaurtinib_02482_R1,Plate:MR011",1130 nM
same,potency estimated from few doses,PRKAA1; [8],1490 nM
same,potency estimated from few doses,PRKAA1; [9],253 nM
same,potency estimated from few doses,"PRKAA1; compound concentrations:100 nM and 1000 nM (sheet 'Lestaurtinib' of Supplementary Table 1),run:Lestaurtinib_02487_R3,Plate:MR012",737 nM
same,potency estimated from few doses,PRKAA1; [10],1310 nM
same,potency estimated from few doses,"PRKAA1; compound concentrations:100 nM and 1000 nM (sheet 'Lestaurtinib' of Supplementary Table 1),run:Lestaurtinib_02572_R1,Plate:MR015",904 nM
same,potency estimated from few doses,PRKAA1; [11],1310 nM
same,potency estimated from few doses,PRKAA1; [12],1490 nM
same,potency estimated from few doses,PRKAA1; [13],1310 nM
same,potency estimated from few doses,PRKAA1; [14],883 nM
same,potency estimated from few doses,"PRKAA1; compound concentrations:100 nM and 1000 nM (sheet 'Lestaurtinib' of Supplementary Table 1),run:Lestaurtinib_02748_R1,Plate:MR024",858 nM
same,potency estimated from few doses,PRKAA1; [15],956 nM
same,potency estimated from few doses,"PRKAA1; compound concentrations:100 nM and 1000 nM (sheet 'Lestaurtinib' of Supplementary Table 1),run:Lestaurtinib_02752_R1,Plate:MR025",1360 nM
same,potency estimated from few doses,PRKAA1; [16],1210 nM
same,potency estimated from few doses,"PRKAA1; compound concentrations:100 nM and 1000 nM (sheet 'Lestaurtinib' of Supplementary Table 1),run:Lestaurtinib_02766_R1,Plate:MR027",1580 nM
same,potency estimated from few doses,"PRKAA1; compound concentrations:100 nM and 1000 nM (sheet 'Lestaurtinib' of Supplementary Table 1),run:Lestaurtinib_02766_R3,Plate:MR027",1320 nM
same,potency estimated from few doses,"PRKAA1; compound concentrations:100 nM and 1000 nM (sheet 'Lestaurtinib' of Supplementary Table 1),run:Lestaurtinib_02768_R1,Plate:MR028",932 nM
same,potency estimated from few doses,PRKAA1; [17],921 nM
same,potency estimated from few doses,"PRKAA1; compound concentrations:100 nM and 1000 nM (sheet 'Lestaurtinib' of Supplementary Table 1),run:Lestaurtinib_02896_R1,Plate:MR030",784 nM
same,potency estimated from few doses,"PRKAA1; compound concentrations:100 nM and 1000 nM (sheet 'Lestaurtinib' of Supplementary Table 1),run:Lestaurtinib_02896_R2,Plate:MR030",1130 nM
same,potency estimated from few doses,PRKAA1; [18],931 nM
same,potency estimated from few doses,"PRKAA1; compound concentrations:100 nM and 1000 nM (sheet 'Lestaurtinib' of Supplementary Table 1),run:Lestaurtinib_03172_R1,Plate:MR031",1570 nM
same,potency estimated from few doses,"PRKAA1; compound concentrations:100 nM and 1000 nM (sheet 'Lestaurtinib' of Supplementary Table 1),run:Lestaurtinib_03172_R2,Plate:MR031",1330 nM
same,potency estimated from few doses,"PRKAG1; compound concentrations:100 nM and 1000 nM (sheet 'Lestaurtinib' of Supplementary Table 1),run:Lestaurtinib_02339_R2,Plate:MR001",584 nM
same,potency estimated from few doses,"PRKAG1; compound concentrations:100 nM and 1000 nM (sheet 'Lestaurtinib' of Supplementary Table 1),run:Lestaurtinib_02339_R3,Plate:MR001",531 nM
same,potency estimated from few doses,PRKAG1; [19],1000 nM
same,potency estimated from few doses,"PRKAG1; compound concentrations:100 nM and 1000 nM (sheet 'Lestaurtinib' of Supplementary Table 1),run:Lestaurtinib_02367_R3,Plate:MR003",887 nM
same,potency estimated from few doses,"PRKAG1; compound concentrations:100 nM and 1000 nM (sheet 'Lestaurtinib' of Supplementary Table 1),run:Lestaurtinib_02381_R1,Plate:MR004",712 nM
same,potency estimated from few doses,PRKAG1; [1],611 nM
same,potency estimated from few doses,"PRKAG1; compound concentrations:100 nM and 1000 nM (sheet 'Lestaurtinib' of Supplementary Table 1),run:Lestaurtinib_02407_R1,Plate:MR005",924 nM
same,potency estimated from few doses,"PRKAG1; compound concentrations:100 nM and 1000 nM (sheet 'Lestaurtinib' of Supplementary Table 1),run:Lestaurtinib_02407_R2,Plate:MR005",928 nM
same,potency estimated from few doses,"PRKAG1; compound concentrations:100 nM and 1000 nM (sheet 'Lestaurtinib' of Supplementary Table 1),run:Lestaurtinib_02407_R3,Plate:MR005",1150 nM
same,potency estimated from few doses,PRKAG1; [2],131 nM
same,potency estimated from few doses,"PRKAG1; compound concentrations:100 nM and 1000 nM (sheet 'Lestaurtinib' of Supplementary Table 1),run:Lestaurtinib_02437_R2,Plate:MR007",1340 nM
same,potency estimated from few doses,PRKAG1; [3],83.7 nM
same,potency estimated from few doses,PRKAG1; [4],1600 nM
same,potency estimated from few doses,PRKAG1; [5],935 nM
same,potency estimated from few doses,PRKAG1; [6],859 nM
same,potency estimated from few doses,PRKAG1; [7],835 nM
same,potency estimated from few doses,PRKAG1; [8],1580 nM
same,potency estimated from few doses,PRKAG1; [9],365 nM
same,potency estimated from few doses,PRKAG1; [10],79.5 nM
same,potency estimated from few doses,"PRKAG1; compound concentrations:100 nM and 1000 nM (sheet 'Lestaurtinib' of Supplementary Table 1),run:Lestaurtinib_02584_R1,Plate:MR017",798 nM
same,potency estimated from few doses,PRKAG1; [11],936 nM
same,potency estimated from few doses,PRKAG1; [20],963 nM
same,potency estimated from few doses,PRKAG1; [12],1240 nM
same,potency estimated from few doses,"PRKAG1; compound concentrations:100 nM and 1000 nM (sheet 'Lestaurtinib' of Supplementary Table 1),run:Lestaurtinib_02624_R2,Plate:MR020",876 nM
same,potency estimated from few doses,PRKAG1; [13],1320 nM
same,potency estimated from few doses,PRKAG1; [21],1790 nM
same,potency estimated from few doses,"PRKAG1; compound concentrations:100 nM and 1000 nM (sheet 'Lestaurtinib' of Supplementary Table 1),run:Lestaurtinib_02752_R2,Plate:MR025",818 nM
same,potency estimated from few doses,PRKAG1; [16],954 nM
same,potency estimated from few doses,"PRKAG1; compound concentrations:100 nM and 1000 nM (sheet 'Lestaurtinib' of Supplementary Table 1),run:Lestaurtinib_02768_R2,Plate:MR028",1540 nM
same,potency estimated from few doses,PRKAG1; [17],852 nM
same,potency estimated from few doses,"PRKAG1; compound concentrations:100 nM and 1000 nM (sheet 'Lestaurtinib' of Supplementary Table 1),run:Lestaurtinib_02795_R2,Plate:MR022",1330 nM
same,potency estimated from few doses,"PRKAG1; compound concentrations:100 nM and 1000 nM (sheet 'Lestaurtinib' of Supplementary Table 1),run:Lestaurtinib_02802_R1,Plate:MR029",1150 nM
same,potency estimated from few doses,"PRKAG1; compound concentrations:100 nM and 1000 nM (sheet 'Lestaurtinib' of Supplementary Table 1),run:Lestaurtinib_02802_R2,Plate:MR029",1430 nM
same,potency estimated from few doses,PRKAG1; [18],700 nM
same,potency estimated from few doses,"PRKAG1; compound concentrations:100 nM and 1000 nM (sheet 'Lestaurtinib' of Supplementary Table 1),run:Lestaurtinib_03252_R1,Plate:MR032",744 nM
same,potency estimated from few doses,"PRKAG1; compound concentrations:100 nM and 1000 nM (sheet 'Lestaurtinib' of Supplementary Table 1),run:Lestaurtinib_03260_R1,Plate:MR033",860 nM
same,potency estimated from few doses,"PRKAG1; compound concentrations:100 nM and 1000 nM (sheet 'Lestaurtinib' of Supplementary Table 1),run:Lestaurtinib_03260_R2,Plate:MR033",760 nM
same,potency estimated from few doses,PRKD1; [19],131 nM
same,potency estimated from few doses,"PRKD1; compound concentrations:100 nM and 1000 nM (sheet 'Lestaurtinib' of Supplementary Table 1),run:Lestaurtinib_02443_R2,Plate:MR009",226 nM
same,potency estimated from few doses,PRKD1; [5],271 nM
same,potency estimated from few doses,"PRKD1; compound concentrations:100 nM and 1000 nM (sheet 'Lestaurtinib' of Supplementary Table 1),run:Lestaurtinib_02473_R1,Plate:MR010",248 nM
same,potency estimated from few doses,PRKD1; [6],235 nM
same,potency estimated from few doses,"PRKD1; compound concentrations:100 nM and 1000 nM (sheet 'Lestaurtinib' of Supplementary Table 1),run:Lestaurtinib_02496_R2,Plate:MR013",47.1 nM
same,potency estimated from few doses,"PRKD1; compound concentrations:100 nM and 1000 nM (sheet 'Lestaurtinib' of Supplementary Table 1),run:Lestaurtinib_02566_R1,Plate:MR014",253 nM
same,potency estimated from few doses,PRKD1; [11],206 nM
same,potency estimated from few doses,"PRKD1; compound concentrations:100 nM and 1000 nM (sheet 'Lestaurtinib' of Supplementary Table 1),run:Lestaurtinib_02584_R3,Plate:MR017",278 nM
same,potency estimated from few doses,PRKD1; [20],99.8 nM
same,potency estimated from few doses,"PRKD1; compound concentrations:100 nM and 1000 nM (sheet 'Lestaurtinib' of Supplementary Table 1),run:Lestaurtinib_02606_R1,Plate:MR019",131 nM
same,potency estimated from few doses,"PRKD1; compound concentrations:100 nM and 1000 nM (sheet 'Lestaurtinib' of Supplementary Table 1),run:Lestaurtinib_02606_R3,Plate:MR019",135 nM
same,potency estimated from few doses,PRKD1; [14],41.4 nM
same,potency estimated from few doses,"PRKD1; compound concentrations:100 nM and 1000 nM (sheet 'Lestaurtinib' of Supplementary Table 1),run:Lestaurtinib_02741_R1,Plate:MR023",13.3 nM
same,potency estimated from few doses,"PRKD1; compound concentrations:100 nM and 1000 nM (sheet 'Lestaurtinib' of Supplementary Table 1),run:Lestaurtinib_02741_R3,Plate:MR023",17.5 nM
same,potency estimated from few doses,PRKD1; [15],208 nM
same,potency estimated from few doses,PRKD1; [21],254 nM
same,potency estimated from few doses,"PRKD1; compound concentrations:100 nM and 1000 nM (sheet 'Lestaurtinib' of Supplementary Table 1),run:Lestaurtinib_02795_R3,Plate:MR022",193 nM
